Experimental data published in PubChem BioAssay (Tox21).
Values joined by “and” are separate entries in the source; they are usually repeats but may differ in a detail not shown here. Equal entries are not always repeated. Results filed as inconclusive are left out. Entries that show only a call come without a potency. A structure can be active in one record and inactive in another. Active and inactive are the calls of the source. Calls follow the shape of the dose curve; as a rule, active = well fitted curve in the direction sought with a large enough effect in the repeat runs; inconclusive = weak or mixed curves; inactive = no such curve, though single readings can be large; an effect the other way counts as inactive or inconclusive.

Legend:
[1] = qHTS RealTime-Glo MT Cell Viability Assay in HepG2 cells - 40 hour (AID 1224870); also: nearly all actives have a fitted effect of over 50% in size
Outline: (§1)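 Real-time viability: cells seeded at 600 per well together with NanoLuc and cell-permeant prosubstrate, compounds added after 5 h incubation. Luminescence tracked at 0, 8, 16, 24, 32 and 40 h of exposure.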

[2] = A CellTox Green Cytotoxicity Assay to monitor cytotoxicity in HEK293 cells - 40 hour (AID 1224871); also: nearly all actives have a fitted effect of over 45% in size; also: potency is read from the fitted curve at half-maximal effect
Outline: (§2)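 Nonlytic real-time cytotoxicity: HEK293 + CellTox Green reagent plated, 5 h preincubation, pintool compound addition (23 nL in DMSO), 37 C for 40 h, fluorescence measured at successive time points.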

[3] = qHTS RealTime-Glo MT Cell Viability Assay in HEK293 cells - 16 hour (AID 1224872); also: top concentration of the series differs between compounds; nearly all actives have a fitted effect of over 50% in size
Outline: (§3)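 Viability tracked continuously by luminescence as live cells reduce a prosubstrate for NanoLuc; HEK293 cells preincubated 5 h, compound-treated at 37 C, and read at 0, 8, 16, 24, 32 and 40 h.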

[4] = qHTS RealTime-Glo MT Cell Viability Assay in HepG2 cells - 8 hour (AID 1224873); also: nearly all actives have a fitted effect of over 55% in size
Outline: as §1

[5] = qHTS RealTime-Glo MT Cell Viability Assay in HEK293 cells - 40 hour (AID 1224874); conditions: RealTime-Glo luminescence; max response: stronger effect = lower value; also: nearly all actives have a fitted effect of over 50% in size; also: potency is read from the fitted curve at half-maximal effect
Outline: (§4)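 Cells were seeded together with NanoLuc luciferase and a prosubstrate that viable cells reduce to a luciferase substrate. After a 5 h incubation at 37 C/5% CO2, compounds were added and luminescence was measured repeatedly during 40 h of treatment.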

[6] = A CellTox Green Cytotoxicity Assay to monitor cytotoxicity in HEK293 cells - 24 hour (AID 1224875); also: series mostly up to about 77 µM; nearly all actives have a fitted effect of over 45% in size
Outline: as §2

[7] = A CellTox Green Cytotoxicity Assay to monitor cytotoxicity in HepG2 cells - 16 hour (AID 1224876); also: nearly all actives have a fitted effect of over 45% in size; also: potency is read from the fitted curve at half-maximal effect
Outline: (§5)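 Read-out is fluorescence of a cyanine dye excluded from live cells that stains DNA of dead HepG2 cells, with signal proportional to cytotoxicity. Plates were read at 0, 8, 16, 24, 32 and 40 h after compound addition.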

[8] = qHTS RealTime-Glo MT Cell Viability Assay in HepG2 cells - 32 hour (AID 1224877); also: nearly all actives have a fitted effect of over 55% in size
Outline: (§6)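 Viability was tracked continuously by NanoLuc luminescence from prosubstrate reduced by living HepG2 cells, at successive time points over 40 h of compound exposure. Cells with reagent were preincubated 5 h at 37 °C before compound addition.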

[9] = A CellTox Green Cytotoxicity Assay to monitor cytotoxicity in HepG2 cells - 24 hour (AID 1224878); also: nearly all actives have a fitted effect of over 45% in size; also: potency is read from the fitted curve at half-maximal effect
Outline: as §5

[10] = A CellTox Green Cytotoxicity Assay to monitor cytotoxicity in HepG2 cells - 40 hour (AID 1224879); also: nearly all actives have a fitted effect of over 40% in size; also: potency is read from the fitted curve at half-maximal effect
Outline: as §5

[11] = qHTS RealTime-Glo MT Cell Viability Assay in HEK293 cells - 0 hour (AID 1224880)
Outline: as §4

[12] = A CellTox Green Cytotoxicity Assay to monitor cytotoxicity in HEK293 cells - 32 hour (AID 1224881); also: nearly all actives have a fitted effect of over 40% in size; also: potency is read from the fitted curve at half-maximal effect
Outline: as §2

[13] = A CellTox Green Cytotoxicity Assay to monitor cytotoxicity in HepG2 cells - 0 hour (AID 1224882); also: nearly all actives have a fitted effect of over 35% in size; also: potency is read from the fitted curve at half-maximal effect
Outline: as §5

[14] = A CellTox Green Cytotoxicity Assay to monitor cytotoxicity in HepG2 cells - 32 hour (AID 1224883); also: nearly all actives have a fitted effect of over 50% in size; also: potency is read from the fitted curve at half-maximal effect
Outline: as §5

[15] = A CellTox Green Cytotoxicity Assay to monitor cytotoxicity in HEK293 cells - 8 hour (AID 1224884); also: nearly all actives have a fitted effect of over 35% in size; also: potency is read from the fitted curve at half-maximal effect
Outline: as §2

[16] = qHTS RealTime-Glo MT Cell Viability Assay in HepG2 cells - 16 hour (AID 1224885); also: nearly all actives have a fitted effect of over 50% in size
Outline: as §6

[17] = qHTS RealTime-Glo MT Cell Viability Assay in HEK293 cells - 24 hour (AID 1224886)
Outline: as §3

[18] = qHTS RealTime-Glo MT Cell Viability Assay in HEK293 cells - 8 hour (AID 1224887)
Outline: as §4

[19] = A CellTox Green Cytotoxicity Assay to monitor cytotoxicity in HEK293 cells - 16 hour (AID 1224888); also: nearly all actives have a fitted effect of over 35% in size
Outline: as §2

[20] = qHTS RealTime-Glo MT Cell Viability Assay in HepG2 cells - 0 hour (AID 1224889); also: nearly all actives have a fitted effect of over 50% in size
Outline: as §6

Which Potency [1] does the source give for Cc1ccc(C(=O)c2cc(O)c(O)c([N+](=O)[O-])c2)cc1 here?
The Potency was “inactive”.

What about the Potency [2] of the same compound?
The Potency was “inactive”.

And the Potency [3]?
Its Potency is “inactive”.

And the Potency [4]?
Its Potency is “inactive”.

What about the Potency [5] of the same compound?
Its Potency is 49 µM (active).

And the Potency [6]?
The Potency was “inactive”.

What about the Potency [7] of the same compound?
The Potency was “inactive”.

What about the Potency [8] of the same compound?
The Potency was “inactive”.

What about the Potency [9] of the same compound?
Its Potency is “inactive”.

What about the Potency [10] of the same compound?
The Potency was 49 µM (active) and inactive.

And the Potency [11]?
The Potency was “inactive”.

And the Potency [12]?
Its Potency is “inactive”.

And the Potency [13]?
The Potency was “inactive”.

What about the Potency [14] of the same compound?
Its Potency is “inactive”.

What about the Potency [15] of the same compound?
The Potency was “inactive”.

What about the Potency [16] of the same compound?
Its Potency is “inactive”.

And the Potency [17]?
The Potency was “inactive”.

And the Potency [18]?
The Potency was “inactive”.

And the Potency [19]?
The Potency was “inactive”.

And the Potency [20]?
Its Potency is “inactive”.

With O=P(O)(O)O as the compound, how does the Potency [1] read?
The Potency was “inactive”.

What about the Potency [2] of the same compound?
Its Potency is “inactive”.

What about the Potency [3] of the same compound?
Its Potency is “inactive”.

And the Potency [4]?
Its Potency is “inactive”.

And the max response [5]?
Its max response is -1.49% (inactive) and 1.49% (inactive).

What about the Potency [6] of the same compound?
Its Potency is “inactive”.

What about the Potency [8] of the same compound?
Its Potency is “inactive”.

What about the Potency [9] of the same compound?
The Potency was “inactive”.

And the Potency [10]?
Its Potency is “inactive”.

And the Potency [11]?
Its Potency is “inactive”.

And the Potency [12]?
The Potency was “inactive”.

And the Potency [13]?
The Potency was “inactive”.

And the Potency [14]?
Its Potency is “inactive”.

And the Potency [15]?
Its Potency is “inactive”.

And the Potency [16]?
The Potency was “inactive”.

And the Potency [17]?
Its Potency is “inactive”.

What about the Potency [18] of the same compound?
The Potency was “inactive”.

And the Potency [19]?
Its Potency is “inactive”.

What about the Potency [20] of the same compound?
The Potency was “inactive”.

With CC1=CC2C3CC(C=C3C)C2C1 (stereo not given) as the compound, how does the Potency [1] read?
The Potency was “inactive”.

What about the Potency [2] of the same compound?
The Potency was “inactive and 38.9 µM (active)”.

What about the Potency [3] of the same compound?
The Potency was “inactive”.

And the Potency [4]?
Its Potency is “inactive”.

And the max response [5]?
The max response was 6.31% (inactive) and 1.24% (inactive).

And the Potency [7]?
The Potency was “inactive and 24.5 µM (active)”.

What about the Potency [8] of the same compound?
Its Potency is “inactive”.

What about the Potency [9] of the same compound?
Its Potency is “inactive and 27.5 µM (active)”.

And the Potency [10]?
The Potency was “inactive and 38.9 µM (active)”.

What about the Potency [11] of the same compound?
The Potency was “inactive”.

And the Potency [12]?
Its Potency is “inactive and 38.9 µM (active)”.

What about the Potency [13] of the same compound?
Its Potency is “inactive and 27.5 µM (active)”.

What about the Potency [14] of the same compound?
Its Potency is “inactive and 24.5 µM (active)”.

What about the Potency [15] of the same compound?
The Potency was “inactive and 43.6 µM (active)”.

What about the Potency [16] of the same compound?
Its Potency is “inactive”.

And the Potency [17]?
The Potency was “inactive”.

What about the Potency [18] of the same compound?
Its Potency is “inactive”.

And the Potency [20]?
Its Potency is “inactive”.

Which results are given for O=S(=O)(O)c1ccc(O)cc1?
Potency [1]: inactive; Potency [2]: inactive; Potency [3]: inactive; Potency [4]: inactive; max response [5]: 9.46% (inactive) and 3.12% (inactive); Potency [6]: inactive; Potency [7]: inactive; Potency [8]: inactive; Potency [9]: inactive; Potency [10]: inactive; Potency [11]: inactive; Potency [12]: inactive; Potency [13]: inactive; Potency [14]: inactive; Potency [15]: inactive; Potency [16]: inactive; Potency [17]: inactive; Potency [18]: inactive; Potency [19]: inactive; Potency [20]: inactive

Which Potency [1] does the source give for CC(C)CC(C)(O)C#CC(C)(O)CC(C)C (stereo not given) here?
Its Potency is “inactive”.

What about the Potency [2] of the same compound?
The Potency was “inactive”.

And the Potency [3]?
Its Potency is “inactive”.

What about the Potency [4] of the same compound?
The Potency was “inactive”.

What about the max response [5] of the same compound?
The max response was -20.8% (inactive) and -13.4% (inactive).

What about the Potency [7] of the same compound?
The Potency was “inactive”.

And the Potency [8]?
The Potency was “inactive”.

What about the Potency [9] of the same compound?
Its Potency is “inactive”.

And the Potency [10]?
Its Potency is “inactive”.

What about the Potency [11] of the same compound?
The Potency was “inactive”.

What about the Potency [12] of the same compound?
The Potency was “inactive”.

And the Potency [13]?
The Potency was “inactive”.

And the Potency [15]?
Its Potency is “inactive”.

And the Potency [16]?
The Potency was “inactive”.

What about the Potency [17] of the same compound?
The Potency was “inactive”.

What about the Potency [18] of the same compound?
Its Potency is “inactive”.

And the Potency [19]?
The Potency was “inactive”.

And the Potency [20]?
Its Potency is “inactive”.

For CC(C)(C)NC(=O)[C@H]1CC[C@H]2[C@@H]3CC[C@H]4NC(=O)C=C[C@]4(C)[C@H]3CC[C@]12C, which Potency [1] is on record?
The Potency was “inactive”.

And the Potency [2]?
Its Potency is “inactive”.

And the Potency [3]?
The Potency was “inactive”.

What about the Potency [4] of the same compound?
Its Potency is “inactive”.

What about the max response [5] of the same compound?
The max response was -25.2% (inactive) and -19.5% (inactive).

And the Potency [6]?
Its Potency is “inactive”.

And the Potency [7]?
Its Potency is “inactive”.

And the Potency [8]?
The Potency was “inactive”.

What about the Potency [9] of the same compound?
The Potency was “inactive”.

What about the Potency [10] of the same compound?
The Potency was “inactive”.

What about the Potency [11] of the same compound?
The Potency was “inactive”.

What about the Potency [12] of the same compound?
Its Potency is “inactive”.

What about the Potency [13] of the same compound?
Its Potency is “inactive”.

What about the Potency [14] of the same compound?
Its Potency is “inactive”.

And the Potency [15]?
The Potency was “inactive”.

And the Potency [16]?
The Potency was “inactive”.

And the Potency [17]?
Its Potency is “inactive”.

And the Potency [18]?
The Potency was “inactive”.

And the Potency [19]?
Its Potency is “inactive”.

What about the Potency [20] of the same compound?
The Potency was “inactive”.
